Values without a mark were called inactive.
Molecular target: COPS5 (UniProt Q92905)
Test: log2 ratio of Biotin-Ahx-Ub-VS probe labelling (fragment/DMSO); higher = less target engagement (more negative = stronger competition), active = hit call of the paper (q ≤ 0.05, log2 ratio ≤ -1)
Settings: compound concentration: 200 uM; treatment time: 3 h
Protocol: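 Competitive ABPP in HEK293T cell lysate. Lysates were treated with each chloroacetamide fragment at 200 µM for 3 h, then with Biotin-Ahx-Ub-VS (0.5 µM, 1 h), NeutrAvidin-enriched and analysed by diaPASEF LC-MS/MS. Protein LFQ was median-normalised; average log2 ratio is fragment/DMSO from an unpaired t-test (n=3 treated, n=44 DMSO). Hits: q ≤ 0.05, log2 ratio ≤ -1, unique peptides ≥ 2.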

Chain of COPS5 (Q92905 whole entry, looked up, the tested form may be a part): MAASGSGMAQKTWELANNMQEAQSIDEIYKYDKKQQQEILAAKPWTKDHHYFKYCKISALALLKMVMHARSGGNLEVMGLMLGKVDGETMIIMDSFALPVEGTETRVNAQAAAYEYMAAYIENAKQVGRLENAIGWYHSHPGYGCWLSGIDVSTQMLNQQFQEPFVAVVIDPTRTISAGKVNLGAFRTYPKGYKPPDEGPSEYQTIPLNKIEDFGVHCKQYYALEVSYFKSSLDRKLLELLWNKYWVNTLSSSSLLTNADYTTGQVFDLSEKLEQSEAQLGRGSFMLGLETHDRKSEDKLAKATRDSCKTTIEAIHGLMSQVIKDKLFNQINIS

| SMILES | log2 ratio of Biotin-Ahx-Ub-VS probe labelling |
| --- | --- |
| Cc1noc(C)c1CNC(=O)CCl | 0.13 |
| CC(NC(=O)CCl)c1csc(-c2ccccc2)n1.Cl (stereo not given) | -0.00417 |
| Cc1c(NC(=O)CCl)c(=O)n(-c2ccccc2)n1C | -0.0844 |
| CC(C)n1nccc1NC(=O)CCl | 0.0761 |
| Cc1ccc(C)c(NC(=O)CCl)c1 | -0.0407 |
| Cc1cc(Cl)ccc1NC(=O)CCl | -0.176 |
| O=C(CCl)Nc1cc(Cl)ccc1C(=O)O | 0.0271 |
| O=C(CCl)N1CCC[C@@H]1c1ccon1 | -0.115 |
| O=C(CCl)N[C@H]1CCS(=O)(=O)c2ccccc21 | -0.0992 |
| O=C(CCl)Nc1cc2c(cc1Cl)OCCCO2 | -0.0643 |
| O=C(CCl)NC1CCOc2ccccc21 (stereo not given) | -0.296 |
| CN(C)C(=O)c1ccc(NC(=O)CCl)cc1 | 0.125 |
| O=C(CCl)NCc1ccc2c(c1)OCO2 | 0.119 |
| O=C(CCl)Nc1ccc(N2CCCC2=O)cc1 | 0.31 |
| O=C(CCl)Nc1nc(-c2cccs2)cs1 | 0.0647 |
| O=C(CCl)N1CC=C(c2c[nH]c3ccccc23)CC1 | -0.0638 |
| Cc1ccc(CNC(=O)CCl)nc1C.Cl | 0.0421 |
| O=C(CCl)N1CCOCCC1c1ccccc1 (stereo not given) | -0.0175 |
| Cc1ccn2cc(CNC(=O)CCl)nc2c1.Cl | 0.326 |
| Cl.O=C(CCl)N1CCN(Cc2ccccc2)CC1 | -0.0604 |

| SMILES | log2 ratio of Biotin-Ahx-Ub-VS probe labelling |
| --- | --- |
| O=C(CCl)N1CC2(CCOCC2)C1 | 0.161 |
| Cl.O=C(CCl)NCCN1CCc2ccccc21 | 0.365 |
| Cc1cccc(NC(=O)CCl)c1C | -0.347 |
| CNC(=O)Cn1cc(NC(=O)CCl)cn1 | 0.0739 |
| CC(NC(=O)CCl)c1noc(Cc2ccccc2)n1 (stereo not given) | 0.201 |
| CN(C)S(=O)(=O)c1ccccc1CNC(=O)CCl | 0.197 |
| CN(CCc1ncc(Br)cn1)C(=O)CCl.Cl | 0.2 |
| Cl.O=C(CCl)N1CCn2ncc(O)c2C1 | 0.242 |
| CC(c1ccccc1)N(C)C(=O)CCl (stereo not given) | 0.082 |
| Cc1nc(CC2CCN(C(=O)CCl)CC2)no1 | 0.22 |
| CCCn1nccc1NC(=O)CCl | -0.308 |
| NC(=O)C(Cc1ccccc1)NC(=O)CCl (stereo not given) | 0.0263 |
| O=C(CCl)NCCc1ccc(F)cc1 | 0.0919 |
| O=C(CCl)N1CCC(=C(F)CO)C1 | -0.253 |
| O=C(CCl)Nc1cccc(NC(=O)c2ccccc2)c1 | -0.238 |
| O=C(CCl)N1CCC(OCc2ccccc2F)CC1 | -0.148 |
| O=C(CCl)N1CCOCC1C1CC1 (stereo not given) | 0.143 |
| C/C(=C\CNC(=O)CCl)c1cnn(C)c1.Cl | -0.0819 |
| CCN1C(=O)C2CN(C(=O)CCl)CCN2C1=O (stereo not given) | -0.0909 |
| Cc1n[nH]c(=O)c2c(NC(=O)CCl)oc(C)c12 | 0.0565 |

Reference: the supplement of paper PMC11732987, “Enantioselective OTUD7B fragment discovery through chemoproteomics screening and high-throughput optimisation” (Communications Chemistry, 2025)
